The results in this text go back to the supplement of paper PMC5499739.

Over roughly 16,000 sequences, “Z-score” has its median near -0.37; the highest 2% begin near 3.1. The full list was thinned out, with the highest values kept by preference.

For the test, the system named is RBM10 RRM1-ZnF-RRM2 (GST-tagged construct). In words: RNAcompete 7-mer binding Z-score; higher = stronger binding preference. The procedure, abridged: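 Bound RNA was identified by microarray hybridisation after GST-tagged RBM10 constructs (20 pmol) had been mixed with 1.5 nmol of a designed pool of 241 399 RNAs up to 41 nt, transcribed from microarray-derived DNA templates. Binding ran for 30 min at 4°C in 1 ml Hepes pH 7.8 buffer with KCl, NaCl, glycerol, DTT, BSA and glutathione Sepharose beads, with four 2-min washes at 4°C afterwards. For every heptamer motif, a one-sided Z-score for enrichment was computed across the probes that contained it.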
As to UGCAUAU, the “RNAcompete 7-mer binding Z-score” value was -0.49. GGAAUGU: the “RNAcompete 7-mer binding Z-score” value was 1.58. In the case of AUGACUA, the “RNAcompete 7-mer binding Z-score” value was found to be -0.347. Under AAGUUUU stands -0.329; under UAAGGGC, 1.51. For the sequence CAUGGCC, the “RNAcompete 7-mer binding Z-score” value was -0.344. Turning to GGUGCGA, the “RNAcompete 7-mer binding Z-score” value is 1.58. The value for AGGCAGG was 1.77; that for CGGAAUA was 0.65. For AAGGAAC, the “RNAcompete 7-mer binding Z-score” value is 2.66. Under UAAAGCC stands -0.661.

As for CGAGGAU, the “RNAcompete 7-mer binding Z-score” value was 1.1. For AUAAGGU, the “RNAcompete 7-mer binding Z-score” value is 1.74. For UAGGGAU, the “RNAcompete 7-mer binding Z-score” value came out at 2.48. On to GUAAGGC, for which the “RNAcompete 7-mer binding Z-score” value was found to be 2.12. Turning to GAAAAAG, the “RNAcompete 7-mer binding Z-score” value was 1.52. GGGUUAG: the “RNAcompete 7-mer binding Z-score” value was 4.04. In the case of AGGGGCG, the “RNAcompete 7-mer binding Z-score” value came out at 2.07. Consider UUGGGUG, for which the “RNAcompete 7-mer binding Z-score” value came to 3.43.

Regarding CCAGCUA, the “RNAcompete 7-mer binding Z-score” value was -0.719. Turning to AUGGGUG, the “RNAcompete 7-mer binding Z-score” value amounted to 3.74. The value for GAGCGAC was 0.177; that for GAUGGGU was 3.01; that for UGUAGCC was -0.624. As to UUCCUGA, the “RNAcompete 7-mer binding Z-score” value is -0.763. With CCACGCA, the “RNAcompete 7-mer binding Z-score” value is -0.664. The value for UCACAAU was -0.511; that for CCAUUGG was -0.53. With GGUGGAU, the “RNAcompete 7-mer binding Z-score” value stood at 2.46. The value for AUAAUGG was 1.84. With UCCCCAA, the “RNAcompete 7-mer binding Z-score” value was -0.639. The value for CGUUGGA was 0.548; that for AGAUGGA was 2.92; that for CAACUAC was -0.628.

On to AUCGGUG, for which the “RNAcompete 7-mer binding Z-score” value was determined as 0.691. Under CUUGGGG stands 1.13; under CUGAGGG, 1.53. For UAAGGAA, the “RNAcompete 7-mer binding Z-score” value came to 1.66. For the sequence UUAGCUC, the “RNAcompete 7-mer binding Z-score” value was -0.781.

Regarding AGGGCGG, the “RNAcompete 7-mer binding Z-score” value is 2.23. Consider AAAGGGA, for which the “RNAcompete 7-mer binding Z-score” value was 4.13. Consider GGGGAGG, for which the “RNAcompete 7-mer binding Z-score” value worked out at 3.33. Under GUAAAGU stands 0.396; under GGUGGUU, 2.03; under CUCGAAA, -0.493.

Consider UUGGGUA, for which the “RNAcompete 7-mer binding Z-score” value was 1.95. With GGAUGGU, the “RNAcompete 7-mer binding Z-score” value turned out to be 3.73.

In the case of GUAUGAA, the “RNAcompete 7-mer binding Z-score” value was 0.355.

Regarding CGAAUGG, the “RNAcompete 7-mer binding Z-score” value came to 1.4. Take UAUGGGG: the “RNAcompete 7-mer binding Z-score” value is 3.19. Consider UGCGACG, for which the “RNAcompete 7-mer binding Z-score” value came out at 0.13. For the sequence CGGUGUA, the “RNAcompete 7-mer binding Z-score” value was 0.873. In the case of UCCAUUU, the “RNAcompete 7-mer binding Z-score” value was found to be -0.872. As for UAUGAGG, the “RNAcompete 7-mer binding Z-score” value was 1.54. In the case of AAGGAUA, the “RNAcompete 7-mer binding Z-score” value came to 2.92. Under GUGUGGU stands 1.87; under AUGAGGG, 4.32; under UCAGCUU, -0.905. As for AAAGGAA, the “RNAcompete 7-mer binding Z-score” value was 3.51. The value for GGCGAGG was 3.22; that for GAAUGGA was 3.56; that for GGGGGAA was 2.61. With GGCAAAG, the “RNAcompete 7-mer binding Z-score” value stood at 1.95.

On to GUGGAGC, for which the “RNAcompete 7-mer binding Z-score” value is 2.47. Regarding AAGUGCG, the “RNAcompete 7-mer binding Z-score” value is 0.698. The value for CCCAGCU was -0.657. The value for UAGGUAA was 1.96; that for AAGGUGU was 2.26. In the case of AUGGGCA, the “RNAcompete 7-mer binding Z-score” value was 2.7. Consider AUCUACU, for which the “RNAcompete 7-mer binding Z-score” value is -0.806. In the case of UGUUGUU, the “RNAcompete 7-mer binding Z-score” value was determined as -0.286.

In the case of AAGUGGA, the “RNAcompete 7-mer binding Z-score” value amounted to 3.2. For the sequence GAGGUGG, the “RNAcompete 7-mer binding Z-score” value turned out to be 3.37. Take AGAAGGA: the “RNAcompete 7-mer binding Z-score” value was 4.29. Consider GGGAUAG, for which the “RNAcompete 7-mer binding Z-score” value worked out at 3.83. In the case of CUGAUAA, the “RNAcompete 7-mer binding Z-score” value was -0.566. For AUGGGGU, the “RNAcompete 7-mer binding Z-score” value amounted to 3.91. Consider GUGGCGG, for which the “RNAcompete 7-mer binding Z-score” value came out at 3.22. The value for AGUCGCA was -0.122.

As for CGGAUCA, the “RNAcompete 7-mer binding Z-score” value turned out to be 0.578. Turning to GAUAUUG, the “RNAcompete 7-mer binding Z-score” value is 0.283. Consider GACAAGC, for which the “RNAcompete 7-mer binding Z-score” value was -0.0233. On to GUUGAGU, for which the “RNAcompete 7-mer binding Z-score” value is 0.57. The value for GAUUGGC was 0.927. Regarding AGGGUUA, the “RNAcompete 7-mer binding Z-score” value came to 3.86. With UUUAGGG, the “RNAcompete 7-mer binding Z-score” value is 1.51.

As to AUAGGGU, the “RNAcompete 7-mer binding Z-score” value was 4.33.

For the sequence CUGGGUA, the “RNAcompete 7-mer binding Z-score” value is 1.78. For GAAGGGC, the “RNAcompete 7-mer binding Z-score” value amounted to 3.32.

On to GAUGGGG, for which the “RNAcompete 7-mer binding Z-score” value amounted to 4. Turning to UGGGUAC, the “RNAcompete 7-mer binding Z-score” value is 2.59.

Take AGUUCCU: the “RNAcompete 7-mer binding Z-score” value was -0.77. In the case of AUGCUCA, the “RNAcompete 7-mer binding Z-score” value was -0.766.

Consider UGAAUGG, for which the “RNAcompete 7-mer binding Z-score” value worked out at 2.22. GGGAUAC: the “RNAcompete 7-mer binding Z-score” value worked out at 2.71.

As to UUGUGGG, the “RNAcompete 7-mer binding Z-score” value was 2.44. With UUGGGGC, the “RNAcompete 7-mer binding Z-score” value is 2.04.

In the case of UUGGUGA, the “RNAcompete 7-mer binding Z-score” value came out at 1.39. Regarding AAGGGCA, the “RNAcompete 7-mer binding Z-score” value was found to be 3.44. The value for GGGAGUG was 3.84; that for GGGGAAU was 3.13. Take UCAUUAU: the “RNAcompete 7-mer binding Z-score” value was -0.621.

Consider UGGGGCG, for which the “RNAcompete 7-mer binding Z-score” value is 2.66. Turning to AAGGAGU, the “RNAcompete 7-mer binding Z-score” value was found to be 3.12. On to CGGGUAG, for which the “RNAcompete 7-mer binding Z-score” value is 2.23. For the sequence GGUGUGU, the “RNAcompete 7-mer binding Z-score” value turned out to be 1.42. Take GAAAUCU: the “RNAcompete 7-mer binding Z-score” value was -0.46. For the sequence UGGGGCC, the “RNAcompete 7-mer binding Z-score” value came to 0.76. With UGGGGGA, the “RNAcompete 7-mer binding Z-score” value was 3.33. As to UCGGAUG, the “RNAcompete 7-mer binding Z-score” value came out at 0.512. With AACCAGU, the “RNAcompete 7-mer binding Z-score” value came out at -0.235.

Consider ACCAGUC, for which the “RNAcompete 7-mer binding Z-score” value is -0.602. On to GCCACUU, for which the “RNAcompete 7-mer binding Z-score” value is -0.992.

Regarding CGGCGGG, the “RNAcompete 7-mer binding Z-score” value is 1.97. Regarding CGAUUAA, the “RNAcompete 7-mer binding Z-score” value came to -0.493. Consider UUCGGGA, for which the “RNAcompete 7-mer binding Z-score” value is 0.734. For the sequence AUAAGCU, the “RNAcompete 7-mer binding Z-score” value was -0.391.
